The source of these data is PubChem BioAssay (NCI).

Test systems include NCI-H23 lung; NCI-H226 lung; NCI-H322M lung; HOP-62 NSCLC; NCI-H460 lung; HOP-92 NSCLC; NCI-H522 lung; A549/ATCC NSCLC; 786-0 renal; COLO 205 colon; DU-145 prostate; K-562 leukemia; MALME-3M melanoma; MDA-MB-231 breast; RXF 393 renal; SF-268 CNS; SF-295 CNS; SF-539 CNS; UACC-257 melanoma; M14 melanoma.
Common to all, as to assay: NCI-60 one-dose screen, 48 h (100 = growth as untreated, 0 = no growth, -100 = all killed)
Settings in all cases: 10 µM unless noted

Molecules are shown by their SMILES. About 83,000 compounds went through this panel and 20% of them were active in at least one assay; those are over-represented in the sample as a whole.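 For each line, cells grew in 96-well plates with the test compound present at a single concentration for 48 hours.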 Values without a mark were called inactive. The source made the active and inactive calls. Rule for the calls: active = growth percent below 10; inactive = the rest.

`Cc1cc(C(=O)CCCC(=O)c2cc(C)c(O)c(C)c2)cc(C)c1O`: the growth was 99.8% with NCI-H23 lung; 85% in the test with NCI-H226 lung; 114% in the test on NCI-H322M lung; 98.9% in the test with HOP-62 NSCLC; 112% in the test with NCI-H460 lung; 82.9% with HOP-92 NSCLC. Also, the growth is 91.1% in the test with NCI-H522 lung; 104% in the test on A549/ATCC NSCLC; 93.9% in the test on 786-0 renal; -53.1% (active) with COLO 205 colon; 109% with DU-145 prostate; 27.4% in the test on K-562 leukemia. For the same compound, the growth was 92.3% in the test with MALME-3M melanoma; 98.1% with MDA-MB-231 breast; 84.2% with RXF 393 renal; 99% in the test on SF-268 CNS; 99.9% in the test on SF-295 CNS; 102% in the test on SF-539 CNS. Besides, the growth is 105% in the test on UACC-257 melanoma and 98.6% in the test with M14 melanoma.

As to `CCOC(=O)C1=C(CCl)N(C)C(=O)NC1c1ccc2c(c1)OCO2` (stereo not given), the growth with NCI-H23 lung was 70.7%; in the test with NCI-H226 lung, 77%; with NCI-H322M lung, 85%; in the test on HOP-62 NSCLC, 74.7%; in the test on NCI-H460 lung, 72.1%; with HOP-92 NSCLC, 53.9%. The growth in the test with NCI-H522 lung is 32.7%; in the test with A549/ATCC NSCLC, 87.5%; in the test with 786-0 renal it was 53.9%; with COLO 205 colon, 69.1%; in the test on DU-145 prostate, 33.4%; in the test with K-562 leukemia, 16.7%. In addition, the growth with MALME-3M melanoma is 65%; in the test on MDA-MB-231 breast it was 65.3%; in the test with RXF 393 renal, 41.3%; in the test on SF-268 CNS, 91.6%; in the test with SF-295 CNS, 95.1%; in the test with SF-539 CNS, 32.5%. Also, the growth in the test on UACC-257 melanoma is 59.5%; in the test with M14 melanoma it was 42.1%.

Regarding `C#Cc1cccc(Nc2ncnc3cc(NC(=O)CCl)ccc23)c1`, the growth is -63.5% (active) with NCI-H23 lung; -42.2% (active) with NCI-H226 lung; -16.4% (active) in the test with NCI-H322M lung; -70.3% (active) in the test with HOP-62 NSCLC; -58.7% (active) with NCI-H460 lung; -75.3% (active) with HOP-92 NSCLC. Further, the growth in the test with NCI-H522 lung was -66% (active); with A549/ATCC NSCLC, -23.7% (active); with 786-0 renal, -79.3% (active); with COLO 205 colon, -70.4% (active); in the test on DU-145 prostate, -96.8% (active); in the test with K-562 leukemia, -15.6% (active). Further, the growth in the test on MALME-3M melanoma was -74.3% (active); in the test on MDA-MB-231 breast, -70.3% (active); with RXF 393 renal, -86.2% (active); with SF-268 CNS it was -59.7% (active); in the test with SF-295 CNS it was -82.5% (active); with SF-539 CNS, -90.9% (active). For the same compound, the growth in the test on UACC-257 melanoma was -7% (active); with M14 melanoma it was -87.4% (active).

In the case of `Cn1c(=O)c2[nH]c(SC/C(=N/O)c3ccc(Br)cc3)nc2n(C)c1=O`, the growth in the test with NCI-H23 lung was 35.7%; in the test on NCI-H226 lung, -7.02% (active); with NCI-H322M lung, 34.8%; in the test on HOP-62 NSCLC it was 8.56% (active); with NCI-H460 lung, 20.9%; in the test with HOP-92 NSCLC it was -72.9% (active). Further, the growth in the test with NCI-H522 lung was -14.5% (active); in the test on A549/ATCC NSCLC, 60.4%; with 786-0 renal it was -68.6% (active); in the test with COLO 205 colon it was 110%; in the test on DU-145 prostate it was 68.4%; in the test with K-562 leukemia, 67.1%. The growth with MALME-3M melanoma is 20%; with MDA-MB-231 breast, -5.9% (active); in the test with RXF 393 renal, -73.4% (active); in the test with SF-268 CNS it was 50%; with SF-295 CNS it was 13.9%; in the test with SF-539 CNS, -53.6% (active). The growth in the test with UACC-257 melanoma is 84%; in the test on M14 melanoma it was 58.8%.

As for `C(=C(\C1=NCCN1)n1ccc2ccccc21)/c1ccccc1`, the growth was 97% in the test with NCI-H23 lung; 93.5% in the test on NCI-H226 lung; 97.7% in the test with NCI-H322M lung; 96.3% in the test on HOP-62 NSCLC; 101% in the test with NCI-H460 lung; 78.7% in the test on HOP-92 NSCLC. In addition, the growth with NCI-H522 lung was 89.7%; in the test with A549/ATCC NSCLC it was 99.9%; in the test with 786-0 renal, 98.3%; in the test on COLO 205 colon it was 107%; with DU-145 prostate it was 103%; with K-562 leukemia, 96.7%. Besides, the growth with MALME-3M melanoma was 93.4%; in the test with MDA-MB-231 breast, 96.8%; in the test with RXF 393 renal, 89.9%; with SF-268 CNS, 91.8%; in the test on SF-295 CNS, 99.3%; with SF-539 CNS, 99.5%. For the same compound, the growth is 93.3% with UACC-257 melanoma and 91.4% in the test on M14 melanoma.

As to `c1cc(OCCN2CCCCC2)ccc1CNc1ccc2nc(CCC3CCCCC3)[nH]c2c1`, the growth is 73.8% in the test on NCI-H23 lung; 36.2% in the test on NCI-H226 lung; 74.6% in the test on NCI-H322M lung; 54.2% in the test on HOP-62 NSCLC; 33.6% in the test on NCI-H460 lung; 26.7% in the test on HOP-92 NSCLC. Further, the growth with NCI-H522 lung was 50.4%; with A549/ATCC NSCLC, 42.3%; with 786-0 renal, -61% (active); with COLO 205 colon, -66% (active); in the test on DU-145 prostate, 59.9%; with K-562 leukemia, -1.42% (active). The growth was -85.9% (active) in the test with MALME-3M melanoma; 9.11% (active) in the test on MDA-MB-231 breast; 11.9% in the test with RXF 393 renal; 57.6% in the test with SF-268 CNS; -38.6% (active) in the test with SF-295 CNS; -73.3% (active) in the test on SF-539 CNS. The growth in the test on UACC-257 melanoma and in the test with M14 melanoma was -75% (active) throughout.

With `CNC(=O)NCC1OC(n2cnc3c(NC(=O)Nc4ccccc4)ncnc32)C2OC(=O)CC12` (stereo not given), the growth in the test on NCI-H23 lung was 90.2%; in the test on NCI-H226 lung it was 99.2%; in the test with NCI-H322M lung, 101%; in the test on HOP-62 NSCLC it was 94.2%; in the test with NCI-H460 lung, 114%; in the test with HOP-92 NSCLC, 71.2%. For the same compound, the growth with NCI-H522 lung is 106%; in the test with A549/ATCC NSCLC, 120%; with 786-0 renal, 98.3%; in the test on COLO 205 colon it was 110%; in the test with DU-145 prostate it was 110%; in the test with K-562 leukemia, 81.1%. Also, the growth with MALME-3M melanoma was 100%; with MDA-MB-231 breast it was 98.9%; in the test on RXF 393 renal, -22.7% (active); in the test with SF-268 CNS, 99.7%; with SF-295 CNS it was 103%; in the test with SF-539 CNS, 104%. Besides, the growth in the test on UACC-257 melanoma was 125%; in the test on M14 melanoma it was 105%.

With `O=C(NNc1nc2cc(F)ccc2n2c(CN3CCOCC3)ccc12)c1ccccc1`, the growth with NCI-H23 lung is 19.7%; in the test with NCI-H226 lung, 17.4%; in the test on NCI-H322M lung, 25.1%; in the test with HOP-62 NSCLC, 14.6%; in the test with NCI-H460 lung, 0.156% (active); in the test on HOP-92 NSCLC, 27.8%. Besides, the growth in the test on NCI-H522 lung was 9.17% (active); in the test with A549/ATCC NSCLC, 2.97% (active); in the test with 786-0 renal, 6.29% (active); in the test with COLO 205 colon, 1.54% (active); in the test on DU-145 prostate, 23.6%; in the test with K-562 leukemia it was 5.32% (active). Besides, the growth was 8.12% (active) in the test with MALME-3M melanoma; 17.3% in the test with MDA-MB-231 breast; -0.227% (active) in the test on RXF 393 renal; 14.8% in the test with SF-268 CNS; 0.468% (active) with SF-295 CNS; 4.33% (active) in the test on SF-539 CNS. In addition, the growth with UACC-257 melanoma was -6.53% (active); with M14 melanoma it was -15.6% (active).
